TbPYK inhibitor: T. brucei pyruvate kinase inhibition; Q57TT1; TbPYK enzyme, Kinase-Glo Plus ATP luminescence, 45 min; Potency, µM (doses to about 76.8 µM), for the others: top-dose activity, negative = inhibition, most hits filed as inhibitors; 0.12% of 410,000 active; AID 624173; note: nearly all actives have a fitted effect of over 50% in size
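Enzyme and substrate buffer are dispensed first and compound is pin-transferred. ADP at 130 uM final then starts the reaction, which runs 45 min at room temperature. Detection reagent is added for 10 min before luminescence is imaged.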
FMDV antiviral: antivirals against foot and mouth disease virus; FMDV antiviral cell-based qHTS; Potency, µM (doses to about 57.9 µM), for inactives: at the highest dose activity change, negative = inhibition, most hits filed as inhibitors; 1.2% of 410,000 active; calls by dose curve; tested in HEK293T cells; note: read-out not given here; nearly all actives have a fitted effect of over 45% in size
Sm TGR inh: S. mansoni TGR enzyme inhibition; Potency, µM (titrated, usually from 114 µM), for the others: at the highest dose activity change, negative = inhibition, most hits filed as inhibitors; 3% of 360,000 active; Q962Y6; purified TGR, DTNB reduction, TNB absorbance 405 nm; note: nearly all actives have a fitted effect of over 60% in size
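TGR 20 nM + NADPH 100 uM (dispensed conc.), cpd preinc 15 min RT; start with NADPH (500 uM addition) then DTNB (15 mM addition). Kinetic TNB absorbance, 405 nm filter. Four-parameter Hill fit across titration.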
RE007 growth inh: less growth of the S. pombe RE007 Vpr strain; 0.21% of 360,000 active; S. pombe RE007 Vpr strain, BacTiter-Glo ATP luminescence, 24 h; AID 651644; Potency, µM (top dose mostly 92.2 µM), for the others: at the top dose activity change, negative = less growth, most hits filed as inhibitors; active = well fitted falling curve with a large enough effect; inconclusive = small, poorly fitted or top-dose-only effect; inactive = no such curve, though single readings can be large or run the other way; note: nearly all actives have a fitted effect of over 50% in size
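Fission yeast RE007 carrying one integrated HIV-1 vpr copy, seeded at OD 0.01 in PMG+AL medium with 23 nL pinned compound. Grown 24 h at 30 degrees; viability read by BacTiter-Glo luminescence after 5 min.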
* hit, by the source's call; ? = inconclusive; . = no result shown. Sampled rows, rich in hits. Any-hit rate of the full collection: about 3.7%. Unless noted, calls come from the whole dose curve; as a rule, active = well fitted curve in the direction sought with a large enough effect; inconclusive = small, poorly fitted or top-dose-only effect, or another doubt; inactive = no such curve, though single readings can be large; an effect the other way counts as inactive or inconclusive. % is set by controls: 0 for no effect and ±100 for the full control effect; potency is the fitted concentration of half-maximal effect.

SMILES | TbPYK inhibitor | FMDV antiviral | Sm TGR inh | RE007 growth inh
Cc1cc(C)nc(S[C@H]2C[C@@H](C(=O)N3CCN(c4ccccc4F)CC3)N(Cc3ccccc3C(F)(F)F)C2)n1 | . | 4% | . | .
Cc1nc2sc(-c3ccccc3)cc2c(=O)n1N | ? | 40µM* | 4% | ?
O=S(=O)(c1ccc(Cl)cc1)c1ccc(Cl)cc1 | 2% | -14% | -11% | -4%
O=C(c1ccco1)N1CCN(CC(O)COc2ccc(Br)cc2)CC1 (configuration not stated) | 2% | -27% | 45µM* | 8%
Cc1noc(C)c1CC(=O)NCC1Cc2cc(-c3cccc(OC(F)(F)F)c3)ccc2O1 (configuration not stated) | . | -6% | . | .
COc1ccc(N2CCN(C3CC(=O)N(Cc4ccc(N5CCCC5=O)cc4)C3=O)CC2)cc1 (configuration not stated) | 3% | ? | 0% | -21%
Cc1cc(C)c2c(=O)n(CC(=O)Nc3ccc(Cl)cc3)sc2n1 | ? | ? | ? | -5%
CCN(CC)S(=O)(=O)c1cccc(C(=O)Nc2ccc(C#N)cc2)c1 | -8% | 25µM* | 4% | 1%
COc1ccc(-c2nc(CSCC(=O)N3CCC4(CC3)OCCO4)c(C)o2)cc1OC | 0% | ? | 0% | -23%
Cc1ccc(N2CC(NC(=O)/C=C\c3ccc4c(c3)OCO4)CC2=O)cc1C (configuration not stated) | -3% | -21% | -2% | .
O=C1CCCc2nc(N3CCN(C(c4ccccc4)c4ccccc4)CC3)ncc21 | -1% | 22µM* | ? | -15%
C#Cc1ccc([C@@H]2C=C(C(=O)O)O[C@H](OCc3ccc(CO)cc3)C2)cc1 | 6% | -4% | 35µM* | 0%
CC1CCC(C(C)C)C(P(=O)(c2ccccc2)c2ccccc2)C1 (configuration not stated) | . | -27% | . | .
Cc1c(C)c2c(OCC(=O)NCC(C)C)cc3c(c2oc1=O)CCC(C)(C)O3 | 6% | 18µM* | 11% | -5%
CCOC(=O)CN1c2ccccc2NC(=O)CC1C (configuration not stated) | -8% | -7% | 32µM* | 10%
Cc1ccc(Sc2ccc(C(=O)N(C)C)cc2[N+](=O)[O-])cc1 | -5% | -6% | . | -1%
CCC(NC(=O)c1ccc2nc(Cc3ccc(OC)cc3)oc2c1)c1ccncc1 (configuration not stated) | 9% | 20µM* | -8% | -10%
C=CCOC(=O)C(=O)/C=C/c1csc2ccccc12 | -6% | -4% | 28µM* | 15%
COc1cccc(-c2cc(C(F)(F)F)n3ncc(C(=O)NCC4CCCO4)c3n2)c1 (configuration not stated) | 1% | 28µM* | ? | 2%
COC(=O)c1sccc1NC(=O)c1c(F)c(F)c(F)c(F)c1F | -2% | 22µM* | . | -14%
COc1ccc(CN2C(=O)[C@@H]3C(c4ccc(F)cc4)=NO[C@@H]3C2=O)cc1 | 4% | 5% | -25% | -2%
Cn1cccc1Cc1nnc(SCC(=O)NCC2CCCO2)n1CCc1ccccc1 (configuration not stated) | -10% | 22% | -10% | -15%
CN(C)CC/C=C1/c2ccccc2CS(=O)(=O)c2ccccc21 | -3% | 11% | . | -16%
Cc1ccc(CNC(=O)CN2Cc3ccccc3C2=O)cc1 | -13% | 22% | -1% | .
CCOC(=O)c1c(C)n(-c2ccccc2)c2ccc(OC(=O)c3ccccc3NC(=O)C(C)C)cc12 | 1% | 32µM* | 1% | .
SMILES | TbPYK inhibitor | FMDV antiviral | Sm TGR inh | RE007 growth inh
Cc1c(-c2ccc(Cl)cc2)[n+](=O)c(-c2ccccc2)cn1[O-] | 0% | 10% | 50µM* | 0%
Cc1oc2ccc(O)c(CN3CCN(C)CC3)c2c1C(=O)Nc1cccc(Cl)c1C | -8% | -11% | 1% | .
N#CCSc1nc(Nc2ccc3c(c2)OCO3)c2ccccc2n1 | 1% | 22µM* | 11% | -13%
O=C(CSc1ccc(Cl)cc1)Nc1nnc(-c2cccc([N+](=O)[O-])c2)s1 | -1% | -9% | 45µM* | 9%
CCOC(=O)C1CCCN(c2ncnc3c2cnn3-c2cccc(C)c2)C1 (configuration not stated) | -1% | ? | 0% | 12%
Cc1ccc(OCc2ccc(-c3nc(C#N)c(NCc4ccccc4Cl)o3)o2)cc1 | 3% | -16% | 2% | .
O=C(O)c1cc(-c2ccccc2)n[nH]1 | 0% | 18% | -2% | .
O=C(NCC(=O)N(Cc1ccco1)C(C(=O)NC1CCCC1)c1ccncc1)c1cccs1 (configuration not stated) | 4% | 9% | 35µM* | 32%
CC(=O)N1c2ccc(S(=O)(=O)NCC3CCC(C(=O)Nc4ccc(F)cc4)CC3)cc2CC1C (configuration not stated) | -5% | 35µM* | 8% | .
Cc1cccc(C2=NCC(=O)N(CC(=O)NCc3ccco3)c3sc4c(c32)CCCC4)c1 | 4% | ? | 18µM* | -11%
COc1ccccc1S(=O)Cc1ccc(C(=O)NCCc2ccc(Cl)cc2)o1 (configuration not stated) | -15% | ? | 40µM* | -6%

Screening data (PubChem BioAssay)
